PubChem BioAssay

Assay: binders of probe aHhip on microarray, primary screen, stem cell growth factor project, biochemical, small-molecule microarray, fluorescence 635/667 (AID 1087);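 further: score merges spot fluorescence at 667nm with spot signal to noise ratio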
Conditions: higher = more signal
Compound `COCCOC(=O)N1C(=O)[C@@]2(c3cc(C#Cc4ccc(OC)cc4)ccc31)[C@H](C(=O)N1CCN(c3ncccn3)CC1)[C@H]1C(=O)O[C@H](c3ccccc3)[C@H](c3ccccc3)N1[C@@H]2c1ccc(O)cc1` has a composite z-score of -0.0994.
With `COC(=O)C(CC#Cc1ccc2c(c1)[C@]1(C(=O)N2)[C@H](C(=O)NC[C@H](O)c2ccccc2)[C@H]2C(=O)O[C@H](c3ccccc3)[C@H](c3ccccc3)N2[C@@H]1c1ccc(OCCO)cc1)C(=O)OC` the composite z-score was -0.447.
In the case of `O=C1C2C=CC(C(O)c3ccc(-c4ccccc4)s3)N(n3cnnc3)C2C(=O)N1Cc1ccccc1` (stereo not given), the composite z-score is reported as -0.0645.
Work on `O=c1cccc(C=Cc2ccccc2)o1` yielded a composite z-score of -0.0994.
In the case of `C=C(C(=O)CC[C@H](OC(C)=O)c1ccc(OCCO)cc1)C(C)C`, the composite z-score is reported as 0.174.
In the case of `CCCC[C@H]1OB(O)C[C@H]2C1=C(C)C[C@H]1C(=O)N(Cc3ccccc3)C(=O)[C@H]12`, the composite z-score is reported as 0.312.
In the case of `CCCCC(CC)C(O)C1C=CC2C(=O)N(c3ccccc3)C(=O)C2N1Nc1ccccc1` (stereo not given), the composite z-score is reported as -0.0618.
Compound `O=C(OCCF)C1=CCC(c2cccc(Cl)c2)O1` (stereo not given) has a composite z-score of -0.226.
For `COCC1=C2[C@@H](CCc3ccccc3)OB(O)C[C@@H]2[C@@H]2C(=O)N(Cc3ccccc3)C(=O)[C@@H]2C1`, the composite z-score was -0.201.
`CC(C)C[C@@H]1NC(=O)[C@H]2C[C@@H](C(=O)NCCCCCNC(=O)CS)[C@@H](c3cccc(OCCO)c3)N2C1=O` showed a composite z-score of -0.173.
`COc1ccc(CCN2C(=O)[C@@]3(Cc4ccccc42)c2ccccc2C(=O)N(Cc2ccccc2Cl)[C@H]3c2ccc(CO)cc2)cc1` showed a composite z-score of -0.0994.
In the case of `CCCCCN1CC=CC23O[C@@H]4C=CCOC(=O)[C@@H]4[C@H]2C(=O)N(CCCO)[C@@H]3C1=O` (stereo not given in full), the composite z-score is reported as -0.236.
In the case of `O=C1OCCC=C[C@H]2OC34C=CCN(Cc5ccccc5)C(=O)[C@H]3N(CCCCCCO)C(=O)[C@@H]4C12` (stereo not given in full), the composite z-score is reported as -0.621.
Compound `CN(C)CCCCNC(=O)[C@H]1C[C@H]2C(=O)N[C@@H](Cc3ccccc3)C(=O)N2[C@H]1c1ccc(O)cc1` has a composite z-score of 0.107.
With `COCCOC(=O)N1C(=O)[C@@]2(c3cc(C#CCC(C(=O)OC)C(=O)OC)ccc31)[C@H](c1ccccc1OCCO)N1[C@H](c3ccccc3)[C@H](c3ccccc3)OC(=O)[C@H]1[C@@H]2C(=O)N1CCc2cc(OC)c(OC)cc2C1` the composite z-score was -0.0655.
For `COC(=O)[C@@]1(Cc2ccccc2)[C@H]2c3cc(C(=O)N(C)C)n(Cc4c(-c5ccccc5)noc4C)c3C[C@H]2CN1C(=O)c1ccccc1`, the composite z-score was 0.162.
With `O=C1C[C@@](C(=O)NC2CC2)(c2ccc([N+](=O)[O-])cc2)[C@@H](c2ccc(CO)cc2)N1CC12CC3CC(CC(C3)C1)C2` the composite z-score was -0.136.
Compound `COCCOC(=O)N1C(=O)[C@@]2(c3cc(C#CC4=CCCCC4)ccc31)[C@H](C(=O)NC[C@H](O)c1ccccc1)[C@H]1C(=O)O[C@H](c3ccccc3)[C@H](c3ccccc3)N1[C@@H]2c1ccc(O)cc1` has a composite z-score of -0.0296.
In the case of `CC(C)NC(=O)[C@@]1(Cc2ccccc2I)c2ccccc2C(=O)N(Cc2ccccc2)[C@H]1c1ccc(CO)cc1`, the composite z-score is reported as 0.0401.
`O=C1N(CCS(=O)(=O)c2ccccc2)c2ccccc2C[C@@]12COC(c1ccc(OCCCO)cc1)=N2` showed a composite z-score of 0.075.
For `CC(C)(C)N1CC=CC23O[C@@H]4C=CCOC(=O)[C@@H]4[C@H]2C(=O)N(CCCCCO)[C@@H]3C1=O` (stereo not given in full), the composite z-score was -0.339.
Compound `COCCOC(=O)N1C(=O)[C@@]2(c3cc(C#CCNC(N)=O)ccc31)[C@H](C(=O)N1CCN(c3ncccn3)CC1)[C@H]1C(=O)O[C@H](c3ccccc3)[C@H](c3ccccc3)N1[C@@H]2c1ccccc1OCCO` has a composite z-score of -0.204.
With `COCCOC(=O)N1C(=O)[C@@]2(c3ccccc31)[C@H](c1ccc(O)cc1)N1[C@H](c3ccccc3)[C@H](c3ccccc3)OC(=O)[C@H]1[C@@H]2C(=O)N1CCc2cc(OC)c(OC)cc2C1` the composite z-score was -0.179.
Compound `CCCN1C(=O)[C@]2(COC(c3ccc(OCCCO)cc3)=N2)Cc2ccccc21` has a composite z-score of 0.0044.
For `NC(=O)NCC#Cc1ccc2c(c1)[C@]1(C(=O)N2)[C@H](C(=O)NC[C@H](O)c2ccccc2)[C@H]2C(=O)O[C@H](c3ccccc3)[C@H](c3ccccc3)N2[C@@H]1c1ccc(O)cc1`, the composite z-score was 0.356.
For `CC(C)N1C(=O)c2ccccc2[C@@H](C(=O)NCCCN(C)C)[C@@H]1c1ccc(CO)cc1`, the composite z-score was 0.0066.
In the case of `CC(C)=CCCC(C)=CC(O)C1C=CC2C(=O)N(c3ccccc3)C(=O)C2N1Nc1ccccc1` (stereo not given), the composite z-score is reported as 0.0497.
With `CN(C)CCCCCCNC(=O)[C@H]1C[C@H]2C(=O)N[C@@H](CCCCN)C(=O)N2[C@H]1c1ccc(O)cc1` the composite z-score was 1.84.
`O=C1O[C@H](c2ccccc2)[C@H](c2ccccc2)N2[C@H]1[C@@H](C(=O)N1CCN(c3ncccn3)CC1)[C@]1(C(=O)Nc3ccccc31)[C@H]2c1ccc(OCCO)cc1` showed a composite z-score of 0.34.
`COc1cc2c(cc1O)C(C)N(Cc1cccc(OC(F)(F)F)c1)CC2` (stereo not given) showed a composite z-score of -0.205.
Compound `[N-]=[N+]=NCc1ccccc1C[C@@]1(C(=O)N2CCOCC2)N=C(c2ccc(OCCCO)cc2)O[C@@H]1c1ccccc1CN=[N+]=[N-]` has a composite z-score of 0.156.
With `N[C@@H](Cc1ccccc1)Cn1cc(-c2ccccc2)nn1` the composite z-score was -0.186.
`CC(=CC1CCCCC1)[C@@H](NC(=O)c1ccc(C(F)(F)F)cc1)c1ccc(-c2ccccc2)cc1` gave a composite z-score of 0.57.
Compound `CCOC(=O)C[C@H]1[C@H](OC(=O)c2ccccc2-c2ccccc2)[C@@H](NC(=O)c2ccc3ccccc3c2)c2cc(OCCCO)ccc2N1C(=O)c1ccc2ccccc2n1` has a composite z-score of -0.0373.
`CC(c1ccccc1)C(O)C1C=CC2C(=O)NC(=O)C2N1Nc1ccccn1` (stereo not given) showed a composite z-score of -0.271.
